PubChem BioAssay (NCI)
The panel holds about 83,000 compounds, 20% with a hit somewhere; the sample as a whole holds those more often.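 Growth was measured after 48 h exposure to one concentration of compound in 96-well plates. Values under 10 count as active.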 A number with no mark means an inactive call. Activity calls are given as the source filed them.

Tests used:
Experiment in all cases: NCI-60 one-dose screen, 48 h (100 = growth as untreated, 0 = no growth, -100 = all killed)
Conditions in all cases: 10 µM unless noted
NCI-H23 lung = test system: NCI-H23 lung
NCI-H226 lung = test system: NCI-H226 lung
NCI-H322M lung = test system: NCI-H322M lung
HOP-62 NSCLC = test system: HOP-62 NSCLC
NCI-H460 lung = test system: NCI-H460 lung
HOP-92 NSCLC = test system: HOP-92 NSCLC
NCI-H522 lung = test system: NCI-H522 lung
A549/ATCC NSCLC = test system: A549/ATCC NSCLC
786-0 renal = test system: 786-0 renal
COLO 205 colon = test system: COLO 205 colon

SMILES	growth (NCI-H23 lung)	growth (NCI-H226 lung)	growth (NCI-H322M lung)	growth (HOP-62 NSCLC)	growth (NCI-H460 lung)	growth (HOP-92 NSCLC)	growth (NCI-H522 lung)	growth (A549/ATCC NSCLC)	growth (786-0 renal)	growth (COLO 205 colon)
Cc1c(-c2ccc(O)cc2)n(Cc2ccc(OCCN3CCCCCC3)cc2)c2ccc(O)cc12	77%	89.7%	92.3%	80.6%	89.3%	59.3%	75.5%	72.5%	75.7%	106%
CCOC(=O)C1=C(c2ccccc2)N=C2SC=C(c3ccc(Cl)cc3)N2C1c1ccc(Cl)cc1 (stereo not given)	64.2%	79.5%	88.5%	91.6%	83.3%	69.8%	79.9%	77%	84.4%	76.2%
CSc1nc2ncc([N+](=O)[O-])c(=O)n2[nH]1	104%	97%	110%	98.8%	103%	52.4%	93.8%	101%	108%	119%
O=C(NCc1ccc(Cl)cc1Cl)C1CCC(=O)N1c1cccs1 (stereo not given)	91%	103%	104%	92.9%	104%	103%	76.8%	86.3%	94%	96.8%
COc1ccccc1N1CCCCC1	102%	104%	108%	90.4%	109%	104%	93.8%	101%	95.8%	113%
COC1=CC(c2ccc[nH]2)=N/C1=C\c1[nH]c(C)c(CC(=O)OCc2ccccc2)c1CCC(=O)OCc1ccccc1	-12.6% (active)	-12.8% (active)	34.7%	-22.2% (active)	12.2%	-26.1% (active)	-48.5% (active)	5.29% (active)	-56.2% (active)	-45.6% (active)
O=C(CSc1nnc(-c2cnccn2)n1-c1ccccc1)c1ccc(Cl)cc1	108%	104%	95.5%	97.7%	103%	81.4%	95.3%	91.7%	95.1%	99.6%
O=C(Nc1nc2ccc(C(=O)N3CCN(/C=C/c4ccccc4)CC3)cc2s1)c1ccc(NCCc2ccccc2)c([N+](=O)[O-])c1	51%	62.1%	82.8%	58.4%	16.5%	51.8%	48.3%	55.2%	69.7%	18.5%
COc1ccc(C/C(C)=C(/c2ccc(OCCN(C)C)cc2)c2ccc(OC(=O)NCc3ccccc3)cc2)cc1	83.1%	97.7%	80.8%	83.3%	22.9%	38.2%	50.4%	55%	61.1%	20.4%
Cn1cc(-c2ccc3nc(-c4ccc(CC(=O)ONc5cc(C(C)(C)C)on5)cc4)cnc3c2)cn1	43.7%	43.2%	22.8%	37.1%	25.2%	30.3%	39.4%	31.1%	23.1%	51.3%
O=C1/C(=C/c2ccccc2Br)COc2ccc(O)cc21	92.5%	100%	93.8%	88.9%	95.3%	104%	31.3%	86.4%	73%	100%
CCC(C)(C)C(=O)O[C@H]1C[C@@H](C)C=C2C=C[C@H](C)[C@H](CC[C@@H]3CC(SCCN)CC(=O)O3)[C@H]21 (stereo not given in full)	98.2%	98.3%	97.4%	98.9%	107%	34.6%	65.4%	75.7%	102%	82.8%
Oc1c(I)cc(I)cc1CNCCN(Cc1ccccn1)Cc1ccccn1	-14% (active)	-65.1% (active)	-30.4% (active)	-65.1% (active)	-56.5% (active)	-61.8% (active)	-27.6% (active)	-33.3% (active)	-95.2% (active)	-34.6% (active)
